Measurements published in PubChem BioAssay.
Records with an inconclusive call do not appear. Active and inactive are the calls of the source.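 How the source made its calls, unless noted: active means percent response above a set limit, the screen-wide mean plus 3 SD (cut at about 130% in these data); inactive means the rest.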

How the values were obtained:
[1] = yeast TOR pathway RPL19A-GFP modulators, primary screen, cell-based, S. cerevisiae, multiplex flow cytometry (AID 1862; in the data active means percent of DMSO control GFP below about 86%;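 further: lower values mimic rapamycin by blocking the RPL19A rise seen in DMSO cells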); settings: S. cerevisiae RPL19A-GFP strain, flow cytometry fluorescence, 3 h; at 10 µM; stronger effect = lower value
[2] = modulators of MEP2-GFP levels in yeast, primary screen, S. cerevisiae, multiplex flow cytometry (AID 1867;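 active means GFP response, as percent of the DMSO control, above the screen-wide mean plus 3 SD, about 139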;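 further: median GFP channel fluorescence of barcode-gated MEP2-GFP cells measured by flow cytometry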); settings: S. cerevisiae MEP2-GFP strain, 3 h, at 10 µM, stronger effect = higher value, 100% means same as DMSO wells
[3] = modulators of CIT2-GFP expression in yeast, primary screen, S. cerevisiae, GFP fusion, multiplex flow cytometry (AID 1870); settings: 3 h, at 10 µM, stronger effect = higher value;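 further: barcoded CIT2-GFP strain pooled with four other GFP strains with rapamycin as positive control; median GFP fluorescence per well over plate mean of DMSO wells so 100% = DMSO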
[4] = modulators of LAP4-GFP expression in yeast, primary screen, S. cerevisiae, multiplex flow cytometry (AID 1873;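 active means GFP signal, as percent of the solvent control, above the screen mean plus 3 SD, about 149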); settings: 3 h, at 10 µM, stronger effect = higher value
[5] = modulators of AGP1-GFP expression in yeast TOR pathway, primary screen, cell-based, multiplex flow cytometry, S. cerevisiae (AID 1887;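 active means GFP signal above the screen-wide mean plus 3 SD, that is over about 124.5% of the solvent control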;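 further: AGP1-GFP fusion strain of S. cerevisiae within a five-strain barcoded multiplex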); settings: 3 h, at 10 µM, stronger effect = higher value
[6] = inhibitors of CD8+ T cell-vesicle binding, pilot screen, LFA-1/ICAM-1 modulator project, MLPCN validation set, flow cytometry (AID 2523;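 active means response below a set limit, under 55% cells CD8-positive and vesicle-bound, and CD8 cells' 90th-percentile brightness under 279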;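 on vesicle binding response: mean PE anti-B7-1 fluorescence of CD8+ cells relative to row control; 100% = QL9-loaded vesicles with DMSO vehicle in the same plate row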); settings: 2C mouse CD8+ T cells, at 7 µM, stronger effect = lower value; double positive events: measured here: CD8+/vesicle+ event percentage
[7] = target: Integrin beta-1 (Homo sapiens) + Integrin alpha-4 (Homo sapiens) (UniProt P13612+P05556); assay: inhibition of HUTS-21 binding to VLA-4, pilot screen, VLA-4 allosteric modulator project, U937 cells, HUTS-21 mAb, flow cytometry, validation set (AID 2674;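 active means inhibition above 50%, about 3 SD of the validation set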;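 further: antibody binding induced by the VLA-4 ligand LDV present at three times its Kd; 0% = LDV ligand with antibody and no compound and 100% = antibody without LDV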); settings: HUTS-21 LIBS mAb binding, at 6.7 µM, stronger effect = higher value, binding induced by LDV ligand
Chain of Integrin beta-1 (Homo sapiens) + Integrin alpha-4 (Homo sapiens) (P05556 whole entry, looked up): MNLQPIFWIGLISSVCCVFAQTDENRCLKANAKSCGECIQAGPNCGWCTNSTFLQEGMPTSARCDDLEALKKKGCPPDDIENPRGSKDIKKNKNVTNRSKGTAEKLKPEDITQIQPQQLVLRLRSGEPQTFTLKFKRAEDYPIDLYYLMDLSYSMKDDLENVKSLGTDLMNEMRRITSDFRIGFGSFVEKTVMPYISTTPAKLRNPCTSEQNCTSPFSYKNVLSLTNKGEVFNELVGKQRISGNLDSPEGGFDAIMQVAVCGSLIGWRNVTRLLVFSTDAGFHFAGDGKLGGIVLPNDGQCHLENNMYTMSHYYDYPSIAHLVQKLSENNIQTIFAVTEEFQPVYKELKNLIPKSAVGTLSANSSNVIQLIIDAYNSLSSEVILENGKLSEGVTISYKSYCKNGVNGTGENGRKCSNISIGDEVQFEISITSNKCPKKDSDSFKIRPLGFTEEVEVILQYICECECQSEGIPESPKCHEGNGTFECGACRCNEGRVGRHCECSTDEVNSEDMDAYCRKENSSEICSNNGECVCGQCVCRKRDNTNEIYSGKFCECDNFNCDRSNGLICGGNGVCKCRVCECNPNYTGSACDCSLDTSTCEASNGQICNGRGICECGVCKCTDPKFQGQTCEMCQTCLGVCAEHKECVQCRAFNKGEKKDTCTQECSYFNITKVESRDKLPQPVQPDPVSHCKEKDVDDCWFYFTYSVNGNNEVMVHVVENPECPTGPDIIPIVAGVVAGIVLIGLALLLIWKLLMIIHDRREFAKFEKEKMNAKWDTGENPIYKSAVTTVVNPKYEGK
Chain of Integrin beta-1 (Homo sapiens) + Integrin alpha-4 (Homo sapiens) (P13612 whole entry, looked up): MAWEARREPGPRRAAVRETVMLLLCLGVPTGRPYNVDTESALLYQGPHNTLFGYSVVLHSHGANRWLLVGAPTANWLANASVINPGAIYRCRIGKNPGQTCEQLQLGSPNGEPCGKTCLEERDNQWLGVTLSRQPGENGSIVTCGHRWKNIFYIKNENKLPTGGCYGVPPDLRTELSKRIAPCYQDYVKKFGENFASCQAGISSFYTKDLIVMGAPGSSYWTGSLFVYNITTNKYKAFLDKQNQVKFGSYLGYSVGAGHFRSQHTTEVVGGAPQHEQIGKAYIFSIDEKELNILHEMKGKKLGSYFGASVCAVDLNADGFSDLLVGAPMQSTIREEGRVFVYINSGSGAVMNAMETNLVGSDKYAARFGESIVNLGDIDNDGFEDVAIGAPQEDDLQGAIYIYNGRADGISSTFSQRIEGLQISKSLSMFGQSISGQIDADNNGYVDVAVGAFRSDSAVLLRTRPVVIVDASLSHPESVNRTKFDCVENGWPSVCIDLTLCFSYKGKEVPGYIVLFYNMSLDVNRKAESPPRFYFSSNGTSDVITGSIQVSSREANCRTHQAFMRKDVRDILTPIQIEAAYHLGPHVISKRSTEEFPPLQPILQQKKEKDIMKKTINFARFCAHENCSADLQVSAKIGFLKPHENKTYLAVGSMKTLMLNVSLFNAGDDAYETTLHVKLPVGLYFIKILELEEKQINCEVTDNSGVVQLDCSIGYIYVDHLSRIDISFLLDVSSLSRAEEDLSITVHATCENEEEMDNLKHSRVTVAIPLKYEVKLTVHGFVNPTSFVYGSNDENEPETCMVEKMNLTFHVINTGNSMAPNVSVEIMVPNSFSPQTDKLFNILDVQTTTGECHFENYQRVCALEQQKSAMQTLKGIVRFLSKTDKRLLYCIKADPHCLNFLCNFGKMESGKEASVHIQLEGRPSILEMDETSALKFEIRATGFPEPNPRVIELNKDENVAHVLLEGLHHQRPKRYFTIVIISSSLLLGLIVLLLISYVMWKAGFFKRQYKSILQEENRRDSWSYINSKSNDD

[8] = superoxide lowering in aged yeast cells, pilot screen, validation compound set (AID 2706;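 active means superoxide response below 65% of plate, a cut near 3 SD across the whole screen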;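 further: yeast exposed to compound for one week at 30 degrees C before staining; 100% = mean of all compound wells on the same plate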); settings: S. cerevisiae aging, superoxide DHE fluorescence; at 10 µM; stronger effect = lower value
[9] = target: Beta-adrenergic receptor kinase 1 (Homo sapiens) (UniProt P25098); assay: GRK2 binders displacing RNA aptamer, biochemical, validation, human GRK2, bead flow cytometry (AID 488806;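 active means aptamer binding inhibition above 30%, about 3 SD of noise from non-fluorescent compounds; inactive means inhibition at or below 30%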); settings: bead-bound GRK2, FAM-aptamer displacement, at 10 µM, stronger effect = higher value
Chain of Beta-adrenergic receptor kinase 1 (Homo sapiens) (P25098 whole entry, looked up): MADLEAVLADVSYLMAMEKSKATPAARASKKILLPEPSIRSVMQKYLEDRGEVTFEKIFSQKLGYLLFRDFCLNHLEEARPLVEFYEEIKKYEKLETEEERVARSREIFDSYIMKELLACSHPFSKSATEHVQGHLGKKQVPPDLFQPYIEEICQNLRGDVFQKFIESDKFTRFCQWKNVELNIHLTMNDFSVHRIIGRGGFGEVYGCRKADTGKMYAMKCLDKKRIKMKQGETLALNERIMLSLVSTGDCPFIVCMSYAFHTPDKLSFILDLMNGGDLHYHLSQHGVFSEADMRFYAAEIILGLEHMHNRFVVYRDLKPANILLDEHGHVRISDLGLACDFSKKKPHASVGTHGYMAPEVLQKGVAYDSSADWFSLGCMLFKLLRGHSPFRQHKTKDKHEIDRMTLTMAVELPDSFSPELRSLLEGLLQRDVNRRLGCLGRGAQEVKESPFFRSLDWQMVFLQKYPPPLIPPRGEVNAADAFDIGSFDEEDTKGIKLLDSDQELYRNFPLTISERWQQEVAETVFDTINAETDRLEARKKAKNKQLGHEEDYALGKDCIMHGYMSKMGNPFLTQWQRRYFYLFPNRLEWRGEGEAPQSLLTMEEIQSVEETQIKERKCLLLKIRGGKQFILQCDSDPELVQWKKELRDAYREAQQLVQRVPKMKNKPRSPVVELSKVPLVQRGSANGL

[10] = target: Beta-2 adrenergic receptor (Homo sapiens) (UniProt P07550); assay: beta2AR agonists driving receptor internalization, pilot screen, cell-based, FAP fluorogen, flow cytometry, validation set (AID 504459;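 active means percent response above 42, roughly 3 SD of non-fluorescent test compounds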;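 further: agonist-driven loss of surface beta2AR via internalization measured by FAP dye flow cytometry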); settings: Am2.2-beta2AR cells, FAP surface receptor flow cytometry; at 10 µM; stronger effect = higher value
Chain of Beta-2 adrenergic receptor (Homo sapiens) (P07550 whole entry, looked up): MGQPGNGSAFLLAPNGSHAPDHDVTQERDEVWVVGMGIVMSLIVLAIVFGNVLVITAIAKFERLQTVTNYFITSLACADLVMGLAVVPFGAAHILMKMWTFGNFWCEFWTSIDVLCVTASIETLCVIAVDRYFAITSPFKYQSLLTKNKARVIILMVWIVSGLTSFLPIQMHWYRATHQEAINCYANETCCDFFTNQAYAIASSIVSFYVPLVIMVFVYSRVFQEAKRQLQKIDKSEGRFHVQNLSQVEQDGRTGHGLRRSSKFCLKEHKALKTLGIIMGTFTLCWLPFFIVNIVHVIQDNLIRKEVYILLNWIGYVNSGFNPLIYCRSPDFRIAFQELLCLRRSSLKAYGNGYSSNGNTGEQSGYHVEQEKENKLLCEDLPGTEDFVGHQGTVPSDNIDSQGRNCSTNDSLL

[11] = target: AP-2 complex subunit beta (Homo sapiens) (UniProt P63010); assay: inhibitors of arrestin peptide binding to AP2, pilot screen, biochemical, validation set, GST-AP2 beads, flow cytometry (AID 504541;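 active means inhibition above 54%, about 3 SD of non-fluorescent compounds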;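 further: AP2 carries R879A mutation and is captured from E. coli lysate; bead-bound FITC arrestin peptide fluorescence measuring arrestin peptide binding to AP2; 0% = DMSO wells and 100% = excess unlabeled arrestin peptide control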); settings: FITC arrestin peptide, at 10 µM, stronger effect = higher value, AP2 beta2 appendage fragment, R879A mutant
Chain of AP-2 complex subunit beta (Homo sapiens) (P63010 whole entry, looked up, the tested form may be a part, one chain of several): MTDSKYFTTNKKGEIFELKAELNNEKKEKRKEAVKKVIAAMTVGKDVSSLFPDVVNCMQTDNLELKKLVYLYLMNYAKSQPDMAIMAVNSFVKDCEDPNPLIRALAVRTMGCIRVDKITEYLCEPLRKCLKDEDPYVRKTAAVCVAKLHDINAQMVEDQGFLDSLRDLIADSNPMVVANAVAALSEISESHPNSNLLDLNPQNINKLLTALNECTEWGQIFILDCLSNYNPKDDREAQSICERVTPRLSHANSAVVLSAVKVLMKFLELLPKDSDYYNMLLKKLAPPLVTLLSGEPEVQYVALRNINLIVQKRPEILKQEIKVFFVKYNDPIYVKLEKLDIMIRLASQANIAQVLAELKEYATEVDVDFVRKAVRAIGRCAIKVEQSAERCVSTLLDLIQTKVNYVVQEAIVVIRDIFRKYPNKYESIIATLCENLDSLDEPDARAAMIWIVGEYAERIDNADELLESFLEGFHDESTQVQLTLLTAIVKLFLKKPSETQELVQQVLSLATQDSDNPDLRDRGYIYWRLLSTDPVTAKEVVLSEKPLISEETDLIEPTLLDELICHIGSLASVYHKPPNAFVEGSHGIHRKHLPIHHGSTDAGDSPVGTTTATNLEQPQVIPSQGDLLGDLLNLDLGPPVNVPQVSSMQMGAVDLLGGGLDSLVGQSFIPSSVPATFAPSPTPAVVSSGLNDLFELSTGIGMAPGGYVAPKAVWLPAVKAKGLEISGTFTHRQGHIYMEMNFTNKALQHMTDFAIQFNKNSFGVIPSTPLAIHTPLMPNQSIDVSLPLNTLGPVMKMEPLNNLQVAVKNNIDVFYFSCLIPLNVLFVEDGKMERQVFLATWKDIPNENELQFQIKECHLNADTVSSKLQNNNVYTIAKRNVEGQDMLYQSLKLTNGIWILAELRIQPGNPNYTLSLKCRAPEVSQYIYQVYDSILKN

[12] = yeast V-ATPase proton transport modulators, S. cerevisiae, pHLuorin, HTS validation (AID 504600; in the data active means response above about 15%;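 further: plate controls were DMSO for no effect and reference compound for full effect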); settings: S. cerevisiae pHLuorin cytosolic pH, at 10 µM, stronger effect = higher value
[13] = test system: anti-desmoglein-3 scFv antibody binding to human DSG3; assay: inhibitors of anti-DSG3 scFv binding to DSG3, pilot screen, biochemical, validation compound set, bead-based, flow cytometry (AID 588368;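 active means binding below the plate cutoff, the plate median minus 3 SD, with a reading above zero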;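 further: signal is the median channel fluorescence of bead-bound GFP antibody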); settings: Protein G beads, DSG3-Fc, scFv-GFP binding, at 10 µM, stronger effect = lower value
[14] = inhibitors of fungal efflux pumps CDR1, CDR2, MDR1, pilot screen, validation compound set, multiplex, phenotypic (AID 588506;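 active means efflux inhibition above 0.42, the validation set average plus 4 SD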;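 further: Nile Red retained in cells so higher fluorescence means more efflux inhibition; 0 = negative control wells and 1 = enniatin B 25 µM full block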); settings: S. cerevisiae pump-expressing triplex, Nile Red efflux flow cytometry; at 10 µM; stronger effect = higher value; the pumps come from Candida albicans
[15] = target: ATP-binding cassette sub-family B member 6 (Homo sapiens) (UniProt Q9NP58); assay: ABCB6 transporter inhibitors, pilot screen, K562-ABCB6 cells, flow cytometry, validation set (AID 588550;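 active means inhibition above the screen-wide mean plus 3 SD, about 51%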;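 further: 0% = DMSO wells and 100% = benzethonium chloride 70 µM positive control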); settings: K562-ABCB6 porphyrin accumulation, 1 h, at 10 µM, stronger effect = higher value
Chain of ATP-binding cassette sub-family B member 6 (Homo sapiens) (Q9NP58 whole entry, looked up): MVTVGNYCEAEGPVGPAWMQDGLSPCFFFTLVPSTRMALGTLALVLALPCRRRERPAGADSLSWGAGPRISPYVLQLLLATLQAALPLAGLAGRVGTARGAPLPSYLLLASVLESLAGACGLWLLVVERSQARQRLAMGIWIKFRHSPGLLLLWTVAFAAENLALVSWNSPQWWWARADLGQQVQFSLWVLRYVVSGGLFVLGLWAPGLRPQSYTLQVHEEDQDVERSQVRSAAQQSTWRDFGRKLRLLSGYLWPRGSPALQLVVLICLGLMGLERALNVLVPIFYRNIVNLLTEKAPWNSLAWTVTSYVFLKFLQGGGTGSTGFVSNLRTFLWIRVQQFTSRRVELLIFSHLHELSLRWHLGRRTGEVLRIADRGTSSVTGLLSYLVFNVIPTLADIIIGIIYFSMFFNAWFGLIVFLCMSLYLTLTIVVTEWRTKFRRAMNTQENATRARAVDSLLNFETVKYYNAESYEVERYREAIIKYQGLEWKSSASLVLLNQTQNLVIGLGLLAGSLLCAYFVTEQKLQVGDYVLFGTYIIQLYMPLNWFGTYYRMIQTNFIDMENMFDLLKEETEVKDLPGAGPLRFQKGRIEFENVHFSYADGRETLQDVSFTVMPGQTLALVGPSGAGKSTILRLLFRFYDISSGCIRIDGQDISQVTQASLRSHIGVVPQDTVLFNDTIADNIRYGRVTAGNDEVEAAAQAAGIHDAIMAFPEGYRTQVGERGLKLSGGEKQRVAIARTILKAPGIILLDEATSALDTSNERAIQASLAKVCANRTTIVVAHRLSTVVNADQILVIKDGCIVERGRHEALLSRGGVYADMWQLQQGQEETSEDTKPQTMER

[16] = promoters of myeloid differentiation in arrested cells, primary screen, cell-based, GFP/MAC1 double positive, flow cytometry, validation set (AID 588685;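 active means differentiation response of at least 50%, scaled between solvent and reference control, from cells with both markers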;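 further: compound exposure lasts four days before antibody staining and flow analysis; 0% = DMSO wells and 100% = 5 µM fulvestrant positive control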); settings: ER-HoxA9 marrow cells, stronger effect = higher value, normalized: vehicle 0, fulvestrant 100

COc1ccc(N2CCN(C(=S)NCc3ccccc3)CC2)cc1
percent of DMSO control GFP [1]: 91.7% (inactive)
GFP response vs DMSO [2]: 133% (inactive)
percent response of DMSO control [3]: 101% (inactive)
GFP response vs DMSO [4]: 81.4% (inactive)
GFP response, % of DMSO [5]: 88.2% (inactive)
double positive events [6]: 65.5%
vesicle binding response [6]: 171% (inactive)
inhibition [7]: 0.64% (inactive)
superoxide response (% of plate) [8]: 82.1% (inactive)
aptamer binding inhibition [9]: 2% (inactive)
response [10]: -3.32% (inactive)
inhibition [11]: 30.1% (inactive)
response [12]: -3.6% (inactive)
binding (% of control) [13]: 108% (inactive)
efflux inhibition (fraction of control) [14]: 0.16 (inactive)
inhibition [15]: 0% (inactive)
differentiation response [16]: 4.09% (inactive)

Nc1cnn(C2OC(CO)C(O)C2O)c(=O)n1 (stereo not drawn)
percent of DMSO control GFP [1]: 102% (inactive)
GFP response vs DMSO [2]: 108% (inactive)
percent response of DMSO control [3]: 100% (inactive)
GFP response vs DMSO [4]: 102% (inactive)
GFP response, % of DMSO [5]: 99.4% (inactive)
double positive events [6]: 63.4%
vesicle binding response [6]: 463% (inactive)
inhibition [7]: -13.9% (inactive)
superoxide response (% of plate) [8]: 99.1% (inactive)
aptamer binding inhibition [9]: 3% (inactive)
response [10]: -1.33% (inactive)
inhibition [11]: 1.7% (inactive)
response [12]: 0.15% (inactive)
binding (% of control) [13]: 97.7% (inactive)
efflux inhibition (fraction of control) [14]: 0.11 (inactive)
inhibition [15]: 0% (inactive)
differentiation response [16]: -8.55% (inactive)

COc1cc(C(=O)Nc2cccc(-c3nnc(-c4ccco4)o3)c2)ccc1OC(C)=O
percent of DMSO control GFP [1]: 103% (inactive)
GFP response vs DMSO [2]: 103% (inactive)
percent response of DMSO control [3]: 104% (inactive)
GFP response vs DMSO [4]: 109% (inactive)
GFP response, % of DMSO [5]: 107% (inactive)
double positive events [6]: 52.3%
vesicle binding response [6]: 52.3% (active)
inhibition [7]: 12.5% (inactive)
superoxide response (% of plate) [8]: 109% (inactive)
aptamer binding inhibition [9]: 5% (inactive)
response [10]: 3.82% (inactive)
inhibition [11]: 64.4% (active)
response [12]: 2.66% (inactive)
binding (% of control) [13]: 106% (inactive)
efflux inhibition (fraction of control) [14]: 0.17 (inactive)
inhibition [15]: -5% (inactive)
differentiation response [16]: -10.9% (inactive)

CCOC(=O)N1CCc2[nH]c3ccc(C)cc3c2C1
percent of DMSO control GFP [1]: 95.5% (inactive)
GFP response vs DMSO [2]: 102% (inactive)
percent response of DMSO control [3]: 103% (inactive)
GFP response vs DMSO [4]: 140% (inactive)
GFP response, % of DMSO [5]: 103% (inactive)
double positive events [6]: 64.6%
vesicle binding response [6]: 175% (inactive)
inhibition [7]: -3.67% (inactive)
superoxide response (% of plate) [8]: 110% (inactive)
aptamer binding inhibition [9]: -1% (inactive)
response [10]: -9.79% (inactive)
inhibition [11]: 4.56% (inactive)
response [12]: 14.9% (inactive)
binding (% of control) [13]: 105% (inactive)
efflux inhibition (fraction of control) [14]: 0.25 (inactive)
inhibition [15]: -9% (inactive)
differentiation response [16]: -4% (inactive)

O=C(O)c1ccc(N2C(=O)/C(=C\c3ccccc3)N=C2c2ccccc2)cc1
percent of DMSO control GFP [1]: 103% (inactive)
GFP response vs DMSO [2]: 106% (inactive)
percent response of DMSO control [3]: 99.7% (inactive)
GFP response vs DMSO [4]: 110% (inactive)
GFP response, % of DMSO [5]: 98% (inactive)
double positive events [6]: 58.6%
vesicle binding response [6]: 120% (inactive)
inhibition [7]: -5.11% (inactive)
superoxide response (% of plate) [8]: 111% (inactive)
aptamer binding inhibition [9]: 2% (inactive)
response [10]: -17.4% (inactive)
inhibition [11]: -10.8% (inactive)
response [12]: -0.35% (inactive)
binding (% of control) [13]: 98.1% (inactive)
efflux inhibition (fraction of control) [14]: -0.2 (inactive)
inhibition [15]: -15% (inactive)
differentiation response [16]: -0.18% (inactive)

Fc1ccc(-c2cc(-c3ccccc3)nc(-n3cccn3)n2)cc1
percent of DMSO control GFP [1]: 96.5% (inactive)
GFP response vs DMSO [2]: 106% (inactive)
percent response of DMSO control [3]: 99.3% (inactive)
GFP response vs DMSO [4]: 97.2% (inactive)
GFP response, % of DMSO [5]: 75.4% (inactive)
double positive events [6]: 57.7%
vesicle binding response [6]: 11.1% (inactive)
inhibition [7]: 6.85% (inactive)
superoxide response (% of plate) [8]: 92% (inactive)
aptamer binding inhibition [9]: 4% (inactive)
response [10]: 8.42% (inactive)
inhibition [11]: 34.7% (inactive)
response [12]: 0.43% (inactive)
binding (% of control) [13]: 102% (inactive)
efflux inhibition (fraction of control) [14]: 0.3 (inactive)
inhibition [15]: 2% (inactive)
differentiation response [16]: 20.9% (inactive)

CC1=C(C)C(=O)C(CCCCC#CCCCC#CCO)=C(C)C1=O
percent of DMSO control GFP [1]: 99.3% (inactive)
GFP response vs DMSO [2]: 99.6% (inactive)
percent response of DMSO control [3]: 99.6% (inactive)
GFP response vs DMSO [4]: 108% (inactive)
GFP response, % of DMSO [5]: 107% (inactive)
double positive events [6]: 62.8%
vesicle binding response [6]: 137% (inactive)
inhibition [7]: 20.2% (inactive)
superoxide response (% of plate) [8]: 77.4% (inactive)
aptamer binding inhibition [9]: 4% (inactive)
response [10]: -12.4% (inactive)
inhibition [11]: -0.87% (inactive)
response [12]: 1.96% (inactive)
binding (% of control) [13]: 103% (inactive)
efflux inhibition (fraction of control) [14]: -0.13 (inactive)
inhibition [15]: -1% (inactive)
differentiation response [16]: 5.85% (inactive)

COC(=O)[C@H]1[C@H]2C[C@@H]3c4[nH]c5cc(OC)ccc5c4CCN3C[C@H]2C[C@@H](OC(=O)c2ccc(N)cc2)[C@@H]1OC
percent of DMSO control GFP [1]: 105% (inactive)
GFP response vs DMSO [2]: 98.3% (inactive)
percent response of DMSO control [3]: 111% (inactive)
GFP response vs DMSO [4]: 94% (inactive)
GFP response, % of DMSO [5]: 102% (inactive)
double positive events [6]: 64.5%
vesicle binding response [6]: 828% (inactive)
inhibition [7]: -393% (inactive)
superoxide response (% of plate) [8]: 97% (inactive)
aptamer binding inhibition [9]: 3% (inactive)
response [10]: -18.1% (inactive)
inhibition [11]: -1.6% (inactive)
response [12]: -2.37% (inactive)
binding (% of control) [13]: 104% (inactive)
efflux inhibition (fraction of control) [14]: -0.17 (inactive)
inhibition [15]: -53% (inactive)
differentiation response [16]: 0.24% (inactive)

CN(C(=O)C(Cl)Cl)c1ccc(OC(=O)c2ccco2)cc1
percent of DMSO control GFP [1]: 99% (inactive)
GFP response vs DMSO [2]: 105% (inactive)
percent response of DMSO control [3]: 97.8% (inactive)
GFP response vs DMSO [4]: 98% (inactive)
GFP response, % of DMSO [5]: 96.8% (inactive)
double positive events [6]: 59.3%
vesicle binding response [6]: 90.2% (inactive)
inhibition [7]: -1.49% (inactive)
superoxide response (% of plate) [8]: 94% (inactive)
aptamer binding inhibition [9]: 4% (inactive)
response [10]: 5.41% (inactive)
inhibition [11]: 15.3% (inactive)
response [12]: -0.32% (inactive)
binding (% of control) [13]: 99% (inactive)
efflux inhibition (fraction of control) [14]: -0.04 (inactive)
inhibition [15]: 7% (inactive)
differentiation response [16]: -3.67% (inactive)
